Laboratory results: PubChem BioAssay AID1981 (Southern Research Specialized Biocontainment Screening …, 2009)
Among all 2,200 compounds or so, about 480 (22%) were called active. The rule behind the calls is not given here. A selection follows. Results with a measured potency or affinity are listed apart.

Assay: S. Typhimurium GFP fluorescence dose response in modified counterscreen for PhoP regulon inhibitor project (AID 1981);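 note: 0% = induced DMSO wells and 100% = uninduced wells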
Settings: 4 h; series mostly up to 150 µM; inhibition: at the top concentration

Row | SMILES | inhibition
1 | CCOC(=O)C1=NNC2(c3ccc(Cl)cc3)C(=O)N(c3cc(C)cc(C)c3)C(=O)C12 (centres undefined) | -7.93% (inactive)
2 | CCn1nc(C(=O)OC(C(=O)c2c[nH]c3ccccc23)c2ccccc2)c2ccccc2c1=O (centres undefined) | 39.2% (inactive)
3 | Cc1ccc(/C=N/NC(=O)Cn2cnc3ccccc32)o1 | -14.7% (inactive)
4 | COc1cccc(/C=N/NC(=O)c2ccc(-c3ccccc3)cc2)c1O | 11.6% (inactive)
5 | c1ccc2c(N3CCCCCC3)nc(-c3ccncc3)nc2c1 | 1.68% (inactive)
6 | Brc1ccc(OCCn2ccnc2)cc1 | 11.1% (inactive)
7 | Oc1ccccc1-c1nc(/C=C/c2ccccc2)nn1-c1ccccc1 | -36.1% (inactive)
8 | Cc1cc(C)c(NC(=S)NC(=O)c2ccc(-c3ccccc3)cc2)c(C)c1 | 2.08% (inactive)
9 | CC(C)OC(=O)c1ccc(NC(=O)c2ccccc2)cc1 | -11.2% (inactive)
10 | O=C(Cc1cccs1)N(c1ccccc1)C1C=CS(=O)(=O)C1 (centres undefined) | -11.7% (inactive)
11 | Oc1[nH]c(=S)sc1/C=C1\C(c2ccccc2)=Nc2ccccc21 | -4.64% (inactive)
12 | Oc1ccc(Br)cc1-c1ccn[nH]1 | -8.94% (inactive)
13 | O=C(CSc1nc2ccccc2[nH]1)Nc1ccc(F)c(F)c1 | -2.94% (inactive)
14 | Cc1ccc(O)c(-c2cc(-c3ccccc3C)[nH]n2)c1 | 15.8% (inactive)
15 | Clc1c(OCCCn2ccnc2)ccc2ccccc12 | -2.83% (inactive)
16 | Cc1ccc(C)n1-c1cc([N+](=O)[O-])ccc1-n1ccnc1 | 1.81% (inactive)
17 | CN(CCO)Cc1csc2ccc(Br)cc12 | 10.8% (inactive)
18 | O=C(Nc1cccc2ccccc12)OC1C=CS(=O)(=O)C1 (centres undefined) | 0.66% (inactive)
19 | CN(C)C=NC(=O)c1[nH]c2ccc(Cl)cc2c1-c1ccccc1 | -3.96% (inactive)
20 | Cn1cnnc1SCC(=O)Nc1cccc(C(=O)O)c1 | -3.44% (inactive)
21 | Cc1nnc(SC(C)C(=O)Nc2ccc(S(=O)(=O)N3CCCCCC3)cc2)s1 (centres undefined) | -5.05% (inactive)
22 | CCOC(=O)c1cn(CC)c2cc(N3CCOCC3)c(F)cc2c1=O | -4.83% (inactive)
23 | CCOC(=O)N1CCN(C(=O)c2cn(CC(C)C)c(=O)c3c2c2ccccc2n3C)CC1 | -15.5% (inactive)

Row | SMILES | inhibition
24 | N#CC1=C(S)N(c2ccccc2)C(c2ccc(-c3ccccc3Cl)o2)NC1=O (centres undefined) | 38.9% (inactive)
25 | Cc1ccc(O)c(-c2cc(-c3cccc(F)c3)n[nH]2)c1 | 17.5% (inactive)
26 | Cc1ccc2nc(C)c(CN3CCN(c4ccc([N+](=O)[O-])cc4Cl)CC3)n2c1 | 6.83% (inactive)
27 | O=S(=O)(Nc1ccc(Cc2ccncc2)cc1)c1ccc(Br)s1 | -5.89% (inactive)
28 | Nc1ccc2oc3ccc(N)cc3c(=O)c2c1 | 5.55% (inactive)
29 | Nc1ccc2oc(=O)c3ccccc3c2c1 | 15.3% (inactive)
30 | COc1ccc(-n2ncc(S(=O)(=O)c3ccccc3)c2-c2ccc(Cl)cc2)cc1 | -1.69% (inactive)
31 | COc1ccc2nc(SCC(=O)N(C)C3CCCCC3)c(C#N)cc2c1 | 11.2% (inactive)
32 | CCCn1c(SCC(=O)NCCc2ccccc2)nnc1-c1cccnc1 | -17.2% (inactive)
33 | Cc1ccc(-c2[nH]c(-c3ccc(Cl)cc3)nc2SCC(=O)NCC2CCCO2)cc1 (centres undefined) | -22.5% (inactive)
34 | S=C(NN=C1C2CC3CC(C2)CC1C3)Nc1ccccc1 | -20.6% (inactive)
35 | Cc1ccc(C(C(=O)NCc2ccco2)N(CCc2ccccc2)C(=O)Cn2nnc3ccccc32)o1 (centres undefined) | 0.66% (inactive)
36 | O=C(Nc1cccc(-c2cn3cccnc3n2)c1)c1ccco1 | -0.8% (inactive)
37 | Cn1c(NCc2ccccc2O)nc2ccccc21 | -11% (inactive)
38 | N/C(=N\OC(=O)c1ccc(F)cc1)c1nonc1N | -2.93% (inactive)
39 | CNC(=O)c1ccc(-c2ccc(F)cc2)s1 | 3.2% (inactive)
40 | COc1cc(/C=C2/SC(=S)N(CC(=O)Nc3cccnc3)C2=O)cc(OC)c1OC | 0.53% (inactive)
41 | CCCCCCC(=O)N(O)C1CC(=O)N(c2ccc(C)cc2)C1=O (centres undefined) | 32.2% (inactive)
42 | C=CCNC(=S)NNC(=O)c1cccn(Cc2ccc(Cl)cc2)c1=O | -6.06% (inactive)
43 | Nc1cc(Br)c(N)c(Br)c1 | 3.41% (inactive)
44 | CC(=O)NC1C(c2nc3ccccc3s2)=C(c2ccccc2)C(=O)N1c1ccc(C)cc1 (centres undefined) | 8.75% (inactive)
45 | CC1Cc2ccccc2N1C(=O)COC(=O)c1ccc(S(=O)(=O)N(C)C)cc1 (centres undefined) | -8.24% (inactive)
46 | COC(=O)Cc1c(O)ccn(Cc2ccc(F)cc2)c1=O | 2.05% (inactive)

Row | SMILES | inhibition
47 | CCc1c(C)c2cc(Cl)c(O)c(CN(C)C)c2oc1=O | -4.76% (inactive)
48 | CC1=CC(C)(C)n2c(O)c(C3=NC(=S)NC3=O)c3cc(OC(=O)c4cccc5ccccc45)cc1c32 | 3.99% (inactive)
49 | N=c1n(CC(=O)c2ccc([N+](=O)[O-])cc2)c2ccccc2n1Cc1ccccc1 | 6.44% (inactive)
50 | Cn1c(=N)n(CC(=O)c2ccc(Br)s2)c2ccccc21 | 3.25% (inactive)
51 | COc1cc(S(=O)(=O)N2CCCCC2)ccc1NC=O | 4.28% (inactive)
52 | NC1=Nc2ccccc2Oc2ccccc21 | 9.55% (inactive)
53 | NC1=NC(=Nc2cccc(Cl)c2)c2ccccc21 | 2.71% (inactive)
54 | c1ccc2c(C3=NNC(=NC4CCCCC4)SC3)c[nH]c2c1 | 22.7% (inactive)
55 | CN(C)S(=O)(=O)Nc1ccc(C(=O)O)cc1 | -3.1% (inactive)
56 | COc1cccc(OCC(O)CN2CCN(c3ccccn3)CC2)c1 (centres undefined) | 4.43% (inactive)
57 | Cn1c(SCC(=O)NC(=O)c2cccc([N+](=O)[O-])c2)nnc1-c1ccc(F)cc1 | -12.3% (inactive)
58 | O=C(Cn1cc[n+](CC(=O)c2ccccc2)c1)c1ccccc1 | 2.89% (inactive)
59 | C/C(=N/Nc1nc(-c2ccccc2)cc(-c2ccc(F)cc2)n1)c1cccc(N)c1 | -15.2% (inactive)
60 | c1ccc(-c2nnc(SCCC3OCCCO3)o2)cc1 | 0.89% (inactive)
61 | CC1(C)CC2CC(C)(CN2C(=O)COC(=O)c2n[nH]c(=O)c3ccccc23)C1 (centres undefined) | -11.8% (inactive)
62 | Fc1ccccc1COc1ccc(Br)cc1CNCc1ccncc1 | 6.22% (inactive)
63 | c1ccc(COc2ccccc2CNCc2cccnc2)cc1 | -13.4% (inactive)
64 | O=[N+]([O-])c1ccccc1CNc1ccc(F)c(Cl)c1 | -9.25% (inactive)
65 | O=c1cc(CSc2nc(NCc3ccccc3)c3ccccc3n2)nc2ccc(Cl)cn12 | -1.33% (inactive)
66 | N#CCCN(C(=O)CN1C(=O)NC2(CCCC2)C1=O)c1ccccc1F | -3.3% (inactive)
67 | O=C(CCNS(=O)(=O)c1cccc2nsnc12)Nc1ccc2c(c1)OCCO2 | -1.71% (inactive)
68 | Cc1nc2c(=O)n(C)c(=O)n(C)c2nc1Cl | 27.1% (inactive)
69 | Cc1cc(C)nc(/N=C(\N)Nc2ccc(SC(F)F)cc2)n1 | -2.31% (inactive)

Row | SMILES | inhibition
70 | CC(=O)c1c(C)[nH]c(C(=O)CSc2nnc(-c3ccco3)n2Cc2ccccc2)c1C | -0.99% (inactive)
71 | O=C(O)c1cc(NCc2ccc3c(c2)OCO3)ccc1N1CCOCC1 | -0.23% (inactive)
72 | Cc1ccc(S(=O)(=O)c2cn(Cc3ccc(F)cc3)c3cc4c(cc3c2=O)OCO4)cc1 | 1.56% (inactive)
73 | CCn1cc(C(=O)O)c(=O)c2cc(Br)ccc21 | 23.3% (inactive)
74 | O=C(Cn1nc(Cc2cccnc2)c2ccccc2c1=O)NCc1ccc2c(c1)OCO2 | -5.89% (inactive)
75 | Cc1cccc(C(=O)O/N=C2\CCSc3ccc(C)cc32)c1 | -14.1% (inactive)
76 | Cc1cccc(OCC(=O)N(Cc2cccs2)C2CCS(=O)(=O)C2)c1C (centres undefined) | -15.6% (inactive)
77 | O=c1c2c([nH]c3ccccc13)CCCCC2 | 19.2% (inactive)
78 | CCCOc1ccc(/C=N/O)cc1 | -3.17% (inactive)
79 | O=C(C[n+]1cc(-c2ccccc2)n2c1CCCCC2)c1ccc(Cl)cc1 | -1.46% (inactive)
80 | CCN(CC)CC(=O)Nc1nc(-c2ccc(Cl)cc2)cs1 | -7.54% (inactive)
81 | Clc1ccc(C[n+]2cc(-c3ccc(Cl)cc3)n3c2CCC3)cc1 | 7.72% (inactive)
82 | C/C(=N/Nc1nc(-c2ccc(Cl)cc2)cs1)c1cccs1 | -14.2% (inactive)
83 | Clc1ccc(-c2c[n+](Cc3ccc(Cl)cc3Cl)c3n2CCCCC3)cc1 | -3.21% (inactive)
84 | CCOC(=O)Cc1ccc(NS(=O)(=O)c2ccc(SC)cc2)cc1 | -8.64% (inactive)
85 | CCOC(=O)N1CCN(C(=O)c2ccc(NC(=O)c3ccc(C)cc3)cc2)CC1 | 12.8% (inactive)
86 | O=C(O)C1CCC(N2C(=O)C3CCCCC3C2=O)CC1 (centres undefined) | -1.85% (inactive)
87 | COC(=O)c1sccc1NC(=O)c1cccnc1 | 0.03% (inactive)
88 | Cc1ccc(Nc2nnc(C3C(=O)N(C)C4(C)CC3c3cc(Br)ccc3O4)s2)cc1 (centres undefined) | -4.36% (inactive)
89 | Cc1ccc(S(=O)(=O)c2c(C(=O)c3ccccc3)cnc3cc4c(cc23)OCCO4)cc1 | 16.2% (inactive)
90 | CC1(C)CC(=O)C2=C(C1)N(Cc1ccccc1)C(=O)C2(O)C(F)(F)F (centres undefined) | 2% (inactive)
91 | CCN1C(=O)/C(=C/N2CC(C)CC(C)C2)SC1=S (centres undefined) | -15.7% (inactive)
92 | Cc1cc([N+](=O)[O-])ccc1NC(=O)Cc1ccc(F)cc1 | -22.2% (inactive)

Row | SMILES | inhibition
93 | Cc1ccsc1/C=N/NC(=O)Cn1cnc2ccccc21 | -7.04% (inactive)
94 | O=C(CSc1n[nH]c(=O)[nH]c1=O)N/N=C/c1ccccc1 | -7.06% (inactive)
95 | Cc1ccccc1-n1c(C)cc(/C=N/Nc2ccc([N+](=O)[O-])cn2)c1C | 0.91% (inactive)
96 | CN(CCO)c1cc(Sc2nc3ccccc3s2)c2nonc2c1[N+](=O)[O-] | 0.73% (inactive)
97 | Cc1ccc([N+](=O)[O-])cc1NC(=S)NC(=O)C(C)(C)C | -14.7% (inactive)
98 | O=C(CSc1nc2ccccc2s1)Nc1ccc(N2CCOCC2)c(Cl)c1 | -4.65% (inactive)
99 | COc1ccc(NC(=O)c2sccc2SCC#N)cc1 | -8.07% (inactive)
100 | CC(=S)c1c(C)cc2cc(C)ccn12 | -0.73% (inactive)
101 | CN(C)c1ccnc(Oc2ccc(F)cc2)c1C#N | -6.5% (inactive)
102 | CCn1c(SCc2ccc(F)cc2)nnc1C1CCN(S(=O)(=O)c2ccc(OC)cc2)CC1 | -8.67% (inactive)
103 | Cc1ccc(C(C)C)c(OCC(=O)Nn2c(=O)[nH]c3ccccc3c2=O)c1 | 10% (inactive)
104 | COc1ccc(S(=O)(=O)N2Cc3ccccc3CC2C(=O)N2CCOCC2)cc1OC (centres undefined) | -0.72% (inactive)
105 | CCNC(=O)NC1(C(=O)Nc2ccc3c(c2)OCCO3)CCCCC1 | -6.31% (inactive)
106 | CCN(CC)c1ccc(S(=O)(=O)Nc2cc(Cl)ccc2Cl)cc1NC(=S)NC(=O)C1CCCC1 | -28.7% (inactive)
107 | CCN1CCN(Cc2ccc(C)cc2C)CC1 | -22.1% (inactive)
108 | Cc1ccc(C2NNC(=O)C2NC(=O)c2ccccc2)cc1 (centres undefined) | -8.3% (inactive)
109 | Cc1nc(N)sc1Cc1ccc2c(c1)OCO2 | -1.43% (inactive)
110 | C=CCNc1sc(C(=O)c2ccc(C)cc2)c(N)c1C#N | 7.13% (inactive)
111 | COC(=O)C(CCSC)NC(=O)c1cccc([N+](=O)[O-])c1 (centres undefined) | 1.67% (inactive)
112 | NC(=O)c1cnn(Cc2ccc(Cl)cc2)c1N | -11.2% (inactive)
113 | Cc1nc2c(Cl)cccc2c2c1CC(CBr)O2 (centres undefined) | 8.79% (inactive)
114 | CC(=O)NC12CC3CC(C1)CC(C(=O)OCC(=O)c1ccc4c(c1)OCCO4)(C3)C2 | -5.94% (inactive)
